According to the supplement of paper PMC12669032:
Several values for one entry are separate records, joined by “and”; a condition that tells them apart may be missing. Equal values may be shown once. A number with no mark means an inactive call.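 The calls were made as follows: active = AUC reduced over 20% with Padj below 0.05 in at least 2 of 3 replicates; inactive = otherwise.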

Columns and labels:
Test in all cases: growth AUC relative to DMSO control (median of replicates) (fraction); higher = more growth (less inhibition), active = hit call of the paper
Conditions in all cases: 20 µM; 24 h
Akkermansia muciniphila = system: Akkermansia muciniphila
In short: (§1)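 Hourly OD600 readings over 24 h tracked anaerobic gut bacterial monocultures grown at 37 °C in mGAM from OD600 0.05 with 20 µM compound (1% DMSO). After the minimum OD was set to 0, area under the growth curve was normalised to the plate median of solvent-only wells, or to row and column medians on the industrial chemical plate. Values are medians of three biological replicates grown on separate days.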

Bacteroides caccae = system: Bacteroides caccae
In short: as §1

Bacteroides clarus = system: Bacteroides clarus
In short: as §1

Bacteroides dorei = system: Bacteroides dorei
In short: as §1

Bacteroides stercoris = system: Bacteroides stercoris
In short: as §1

[1] = system: Bacteroides thetaiotaomicron
In short: as §1

Bacteroides uniformis = system: Bacteroides uniformis
In short: as §1

[2] = system: Bifidobacterium longum subsp. longum
In short: as §1

Clostridium difficile = system: Clostridium difficile
In short: as §1

Collinsella aerofaciens = system: Collinsella aerofaciens
In short: as §1

Coprococcus comes = system: Coprococcus comes
In short: as §1

Escherichia coli ED1a = system: Escherichia coli ED1a
In short: as §1

Escherichia coli IAI1 = system: Escherichia coli IAI1
In short: as §1

Eubacterium rectale = system: Eubacterium rectale
In short: as §1

[3] = system: Fusobacterium nucleatum subsp. animalis
In short: as §1

Lactobacillus gasseri = system: Lactobacillus gasseri
In short: as §1

Lactobacillus paracasei = system: Lactobacillus paracasei
In short: as §1

Odoribacter splanchnicus = system: Odoribacter splanchnicus
In short: as §1

[4] = system: Parabacteroides distasonis
In short: as §1

Parabacteroides merdae = system: Parabacteroides merdae
In short: as §1

SMILES	growth AUC (Akkermansia muciniphila)	growth AUC (Bacteroides caccae)	growth AUC (Bacteroides clarus)	growth AUC (Bacteroides dorei)	growth AUC (Bacteroides stercoris)	growth AUC [1]	growth AUC (Bacteroides uniformis)	growth AUC [2]	growth AUC (Clostridium difficile)	growth AUC (Collinsella aerofaciens)	growth AUC (Coprococcus comes)	growth AUC (Escherichia coli ED1a)	growth AUC (Escherichia coli IAI1)	growth AUC (Eubacterium rectale)	growth AUC [3]	growth AUC (Lactobacillus gasseri)	growth AUC (Lactobacillus paracasei)	growth AUC (Odoribacter splanchnicus)	growth AUC [4]	growth AUC (Parabacteroides merdae)
CNC(=O)Oc1ccccc1OC(C)C	0.914	0.993	0.977	1.01	1.01	0.975	0.979	0.996	0.986	0.955	0.974	0.986	0.982	0.952	0.994	0.892	0.982	1.02	1.01	0.981
CC(=O)O.CC(=O)O.CC(=O)O.NC(N)=NCCCCCCCCNCCCCCCCCN=C(N)N	0.692	0.639 (active)	0.523 (active)	0.0196 (active)	0.0269 (active)	0.0154 (active)	0.158 (active)	0.195 (active)	0.869	0.871	0.0653 (active)	0.966	0.822	0.0201 (active)	0.729	0.89	0.834	0.0272 (active)	0.213 (active)	0.025 (active)
CCCN(CCC)c1c([N+](=O)[O-])cc(C(C)C)cc1[N+](=O)[O-]	1.12	1.01	0.978	0.994	0.991	0.962	1.03	1.02	0.991	0.99	1.06	1.02	0.996	1.02	1	0.941	1.09	0.989	0.932	0.984
CCCCCCCCSC(=O)Oc1cc(Cl)nnc1-c1ccccc1	1.01	0.983	0.983	0.99	0.981	1.02	0.91	0.966	0.981	0.973	0.98	0.976	0.972	0.868	0.914	1.02	1.04	0.905	0.99	0.967
CNC(=O)Oc1cccc(N=CN(C)C)c1.Cl	1.18	1.03	1.03	1.02	1.12	1.02	0.993	1.06	1.02	1.04	1.04	1	1.05	1.04	1.07	1.02	1.04	1.02	1.03	1.02
CCCSP(=O)(OCC)SCCC	1.14	0.994	1.02	0.962	1.02	0.998	0.98	1.02	0.997	0.99	1.03	1.02	0.987	1.07	0.995	0.902	0.96	0.986	0.976	1.01
Cc1cc(C)nc(NC(=O)NS(=O)(=O)c2ccccc2C(=O)OC2COC2)n1	1.03	0.952	0.973	0.945	1.04	0.752 (active)	1.03	0.858	1.05	0.98	0.97	0.986	0.983	1.07	1.02	0.884	1.08	1.01	1.02	0.997
Nc1ccc(Cc2ccc(N)c(Cl)c2)cc1Cl	0.988	0.994	0.981	1.01	0.931	0.971	0.968	1.02	1	1	1	1.01	1.01	1.01	0.997	1.04	1.07	1.11	1.08	1
COP(=S)(OC)Oc1cc(Cl)c(Br)cc1Cl	0.9	0.961	0.966	0.995	1.03	0.963	1.01	0.971	0.966	0.978	0.982	0.987	0.965	1.03	0.952	1.06	0.996	1.02	0.946	0.917
CNC(=O)Oc1cccc2ccccc12	1.08	0.993	1.01	0.991	1.02	0.998	1.03	1.03	1.01	0.987	1.03	1.01	0.982	1.05	1.03	0.907	1.1	1.05	0.944	1
CCOC(=O)CCN(SN(C)C(=O)Oc1cccc2c1OC(C)(C)C2)C(C)C	1.1	1.04	0.985	1	0.982	1.02	1.05	1.01	0.999	0.978	1.01	0.994	1.01	1.1	0.907	0.911	1.01	1.02	1.05	0.979
ClC1C(Cl)C(Cl)C(Cl)C(Cl)C1Cl (centres undefined)	–	–	–	–	–	–	–	–	–	1.02 and 1.01 and 1.03	–	0.985 and 1.04 and 1.03	1 and 1.02 and 1.01	1.02 and 0.946 and 1.01	–	–	–	–	–	–
CNC(=O)Oc1ccc(N(C)C)c(C)c1	1.05	0.855	1.01	0.983	1.41	0.994	1	0.979	0.99	0.932	0.992	1	1.01	1.06	1.08	0.909	1	0.861	0.977	0.986
Oc1c(Cl)ccc(Cl)c1Cl	1.04	0.927	0.968	0.954	1.15	0.987	0.981	1.02	1	0.937	0.98	1.02	0.985	0.969	1.05	0.922	1.01	0.915	0.911	0.981
CCCSC(=O)N(CCC)CCC	0.868	0.991	0.957	1.02	0.946	1.01	1.02	1.04	1.01	0.967	0.994	0.974	0.985	1.01	1	1.01	0.954	1.01	0.995	0.991
CCCCOC(=O)c1ccccc1C(=O)OCCCC	1.05	0.94	1.01	0.998	0.99	1	0.978	0.938	1.02	0.985	1	1	0.962	1.07	1.06	0.911	0.986	1.07	0.759 (active)	0.964
